Compound activity from PubChem BioAssay.
KB-V1 MDR tox: qHTS assay for MDR1-selective chemotherapeutics: Primary screen using the drug-selected MDR subline cells KB-V1. KB-V1 MDR cells viability, CellTiter-Glo, 72 h. Potency, µM (titrated, usually from 46.1 µM), most hits filed as cytotoxic. actives 3.4% (n = 400,000); further: nearly all actives have a fitted effect of over 60% in size
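Potencies derive from concentration-effect curves fitted to normalized luminescence (CellTiter-Glo) of KB-V1 cells treated for 72 h at 37 degrees C in phenol-red-free DMEM containing 10% FBS.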
HT1080NT lethal: qHTS for induction of synthetic lethality in tumor cells producing 2HG: qHTS for the HT-1080-NT fibrosarcoma cell line | HT-1080-NT fibrosarcoma viability, CellTiter-Glo ATP luminescence, 48 h | Potency, µM (titrated, usually from 46.1 µM), inactives show top-dose activity, negative = less viability, usual class: cytotoxic | actives 1.6% (n = 360,000);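 further: NT is the 2HG producing partner of a matched IDH1 knockdown line; 0% = DMSO-treated cells and -100% = media-only wells without cells; nearly all actives have a fitted effect of over 55% in size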
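Compounds were tested in concentration-response format on HT-1080-NT cells for 48 hours at 37 degrees C. Cell viability came from CellTiter-Glo luminescence; curves were classified by r2, response magnitude and activity.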
TDP1 cell CPT: qHTS for Inhibitors of human tyrosyl-DNA phosphodiesterase 1 (TDP1): qHTS in cells in presence of CPT; actives 12% (n = 420,000); chicken DT40 Tdp1-/-;hTDP1 cells + 20 nM CPT, ATP luminescence, 48 h; Potency, µM (series often up to 46.2 µM), without a hit: at the highest dose activity change, negative = growth inhibition, actives largely listed as inhibitors; further: nearly all actives have a fitted effect of over 55% in size
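Chicken DT40 Tdp1-/- cells complemented with human TDP1, 400 cells/well, exposed to compounds plus 20 nM camptothecin for at least 48 h at 37 C; viability read as ATP content by CellTiter-Glo luminescence.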
HT1080 IDH1KD tx: qHTS for induction of synthetic lethality in tumor cells producing 2HG: qHTS for the HT-1080-IDH1KD cell line | Potency, µM (highest dose often 46.1 µM), for the others: at the highest dose activity, negative = toxicity, most hits filed as cytotoxic | actives 2% (n = 360,000) | HT-1080 IDH1 knockdown viability, ATP luminescence, 48 h | AID 686971, 2013;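 further: 0% = DMSO wells and -100% = cell-free medium wells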
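Cytotoxicity counter-line: IDH1KD HT-1080, 48 h, CellTiter-Glo. Curves classed by r2, magnitude and activity.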
KB-3-1 cytotox: qHTS assay for MDR1-selective chemotherapeutics: Primary screen using the parental adenocarcinoma cell KB-3-1 | KB-3-1 viability, CellTiter-Glo ATP luminescence, 72 h | Potency, µM (top dose mostly 46.1 µM), most hits filed as cytotoxic | actives 1.4% (n = 400,000) | AID 1347075, 2019; further: nearly all actives have a fitted effect of over 60% in size
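Here the drug-naive KB-3-1 line serves as comparator for MDR sub-line selectivity; cells received compound titrations, 72 h at 37 °C, then CellTiter-Glo readout.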
DT40 TDP1 no CPT: qHTS for Inhibitors of human tyrosyl-DNA phosphodiesterase 1 (TDP1): qHTS in cells in absence of CPT; DT40 Tdp1-/- hTDP1 cells, no CPT, ATP luminescence, 48 h; Potency, µM (titrated, usually from 46.2 µM), for inactives: at the top dose activity change, negative = growth inhibition, usual class: inhibitors; actives 15% (n = 420,000); further: nearly all actives have a fitted effect of over 55% in size
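Growth of hTDP1-complemented DT40 Tdp1-knockout cells is measured by ATP luminescence after at least 48 hr compound exposure at 37 °C, with DMSO substituting for the 20 nM CPT used in the parallel screen.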
The depositor's hits bear a star; i = inactive; ? = inconclusive; · = no result given; [ ] = remark or other dose. A selection: hits, their analogues and other compounds. The true share with any hit is near 19%. The call rests on the fitted dose curve; in most records, active means well fitted curve in the direction sought with a large enough effect; inconclusive means small, poorly fitted or top-dose-only effect, or another doubt; inactive means no such curve, though single readings can be large; an effect the other way counts as inactive or inconclusive. Unless noted, on the % scale 0 is the no-effect control and ±100 the full control effect; potency means the concentration at half of the fitted maximal effect.

SMILES	KB-V1 MDR tox	HT1080NT lethal	TDP1 cell CPT	HT1080 IDH1KD tx	KB-3-1 cytotox	DT40 TDP1 no CPT
CCOc1ccc(CCNC(=O)Cn2ncn3c(cc4sc(C)cc43)c2=O)cc1OCC	·	·	0.6%	·	·	?
Cc1cc(C)cc(N2CC(c3nnc(NC(=O)c4ccco4)s3)CC2=O)c1 (stereo not drawn)	i	·	-18.5%	·	i	-23.9%
O=C(NCc1ccc2c(c1)OCO2)c1ccc2c(c1)N(Cc1ccccc1F)C(=O)c1ccccc1S2=O (stereo not drawn)	i	·	-34.3%	·	i	20.6µM*
Cc1cccc(NC(=O)CCNC(=O)c2ccc(Br)cc2)c1C	i	1.1%	7.9%	-1.9%	i	-16.2%
COc1ccc(NC(=O)CSCc2ccc(C)cc2)cc1	i	1.0%	?	20.0%	i	?
O=c1c2ccccc2nc(-c2ccccc2)n1CCCN1CCOCC1	i	0.7%	-11.0%	6.4%	i	-17.6%
Cc1cccn2c(Nc3ccc4c(c3)OCCO4)c(-c3ccc(Br)o3)nc12	?	·	?	·	i	?
CCN(CC)S(=O)(=O)c1ccc(C(=O)NCC(c2cccs2)N2CCOCC2)cc1 (stereo not drawn)	?	-11.6%	?	6.9%	i	-15.1%
CC(=O)Nc1ccc(S(=O)(=O)O)c2cc(S(=O)(=O)O)c(N=Nc3ccc(N=Nc4ccc(S(=O)(=O)O)cc4)c4ccc(S(=O)(=O)O)cc34)c(O)c12	?	·	8.91µM*	·	?	12.6µM*
N#Cc1cccnc1N1CCN(C(C(=O)NC2CCCC2)c2ccc(F)cc2)CC1 (stereo not drawn)	i	0.9%	?	7.8%	i	?
O=C(NC(=S)Nc1ccccc1N1CCCCC1)c1cccs1	?	-14.5%	16.4µM*	?	i	20.6µM*
COc1ccccc1N(CC(=O)Nc1ccccc1)S(=O)(=O)c1cccs1	i	-5.2%	-23.0%	-0.5%	i	?
CC(C)[C@H](NC(=O)c1ccc(C(C)(C)C)cc1)C(=O)Nc1nnc(C2CC2)s1	?	-12.3%	23.1µM*	-2.2%	i	?
O=C1NC[C@H](CCCCN2C[C@H](Cc3ccccc3)N(CCc3ccc(O)cc3)C(=O)C2=O)N(CCc2ccccc2)C1=O	i	19.8%	9.1%	16.3%	i	-16.0%
Cc1ccccc1OCc1nnc(SCC(=O)Nc2ccc3c(c2)oc2ccccc23)n1C	i	9.6%	?	6.9%	i	?
CC(C)[C@H](NC(=O)c1ccc(Cl)cc1)C(=O)Nc1cccc(S(=O)(=O)N2CCOCC2)c1	i	9.1%	-18.8%	0.4%	i	-23.2%
CNC[C@H](Cc1ccccc1)NC[C@@H](Cc1cccc2ccccc12)NCCc1ccc(C)cc1	?	?	18.4µM*	?	7.31µM*	14.6µM*
CCOc1cc(C(=O)Nc2cc(C)ccn2)cc(OCC)c1OCC	i	-17.2%	18.4µM*	-22.6%	?	?
CCN1C(=O)[C@H]2[C@@H](c3ccc(C(F)(F)F)cc3)N[C@]3(CCCN(Cc4ccc(OC)cc4)C3=O)[C@H]2C1=O	i	3.0%	20.6µM*	-1.2%	i	10.3µM*
CN(C)c1ccc(-c2nc(-c3ccccn3)no2)cc1[N+](=O)[O-]	i	·	-29.5%	·	i	18.4µM*
CCn1c(=O)c(C(=O)CN2CCN(S(=O)(=O)c3cc(C)ccc3C)CC2)c(N)n(Cc2ccccc2)c1=O	?	0.9%	10.3µM*	-3.3%	i	16.4µM*
Cc1ccc(S(=O)(=O)NCC(=O)OCN2C(=O)c3ccccc3C2=O)cc1	i	13.4%	?	12.8%	i	20.6µM*
CC1(C)Cc2cccc(OCC(=O)Nc3ccccc3N3CCOCC3)c2O1	3.66µM*	11.1%	?	8.0%	i	?
CN1CCN(CCNC(=O)c2cnn(-c3ccc(F)cc3)c2C2CCN(C(=O)OC(C)(C)C)CC2)CC1	i	·	?	·	i	?
COC(=O)c1c(OCc2ccccn2)cc(=O)n2c1CCN(Cc1cccc(C(F)(F)F)c1)CC2	·	·	7.1%	·	·	-8.1%
SMILES	KB-V1 MDR tox	HT1080NT lethal	TDP1 cell CPT	HT1080 IDH1KD tx	KB-3-1 cytotox	DT40 TDP1 no CPT
COC(=O)[C@H](C)NC(=O)c1cc2c(cn1)[nH]c1ccccc12	i	17.8%	18.4µM*	-2.6%	i	18.4µM*
CC(=O)Nc1ccc(C2=CC(=O)CC(C)(C)C2)cc1	i	0.0%	?	6.6%	i	-26.0%
O=C(COc1ccccc1[N+](=O)[O-])c1ccccc1	i	?	3.66µM*	?	i	5.17µM*
NS(=O)(=O)c1ccc(Oc2ccc(S(N)(=O)=O)cc2)cc1	i	5.6%	-27.0%	1.1%	i	-8.9%
CCC(C)NC(=O)c1cc(-c2cccc(OC)c2)on1 (stereo not drawn)	i	·	17.4%	·	i	-23.2%
Cc1ccc(S(=O)(=O)N(C)c2ccc3sc(C)nc3c2)cc1	i	?	?	?	i	23.1µM*
CCOC(=O)/C(C#N)=C1\Nc2ccccc2N=C1N(CC(C)C)CC(C)C	?	?	?	?	i	18.4µM*
Cc1nc(NC(=O)c2ccco2)sc1-c1csc(Nc2ccc(Cl)cc2)n1	i	-28.9%	20.6µM*	-26.8%	?	16.4µM*
Cc1ccc(C)c(NC(=S)NCCc2c[nH]c3ccccc23)c1	?	-28.7%	?	-21.4%	i	13µM*
CC(C)N(c1ccccc1)c1ccc(NC(=O)CCl)cc1	?	?	16.4µM*	?	i	2.59µM*
CC(C)c1ccc(/C=C2\SC(=S)N(CCC(=O)N3CCCCC3CCO)C2=O)cc1 (stereo not drawn)	i	-3.5%	?	-1.0%	i	20.6µM*
CC(=O)Oc1c(Cl)cc(Cl)cc1/C=C/c1ccc2ccccc2n1	?	-3.5%[9.24 µM]	?	?	?	-6.5%
Cc1nc(Cl)cc(N/N=C/c2ccc(O)cc2O)n1	i	-2.2%	?	?	?	20.6µM*
COc1ccc(C(CNC(=O)C2CC(=O)N(Cc3ccccc3)C2)N2CCCC2)cc1 (stereo not drawn)	i	-1.1%	-9.2%	-1.6%	i	4.9%
COc1ccc(S(=O)(=O)N2CCN(C(=O)CCCN3C(=O)NC4(CCCC4)C3=O)CC2)cc1	i	5.5%	1.1%	2.1%	i	0.3%
